In the supplement of paper PMC6555819:

Legend:
Assay in all cases: PBM binding z-score (relative to random genomic background probes); higher = stronger binding; sequences stand for … in GC…GCGATTGACAGCGTAGAATGAAGG
[1] = tested on: RARb homodimer (NR concentration 270 nM)
Outline: (§1)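 For binding z-scores, the reference was random background probes on custom Agilent 4×180K protein-binding microarrays. These arrays were incubated 1 h with ligand-free nuclear receptor dimers in PBS pH 7.4, 2% milk, 0.02% Triton X-100, 1 mM DTT, 0.2 mg/mL BSA and 0.4 mg/ml salmon testes DNA. Fluorescence was scanned after antibody detection of each partner (one per run) and regression-normalized.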

[2] = tested on: RARg:RXRa (NR concentration 270 nM, RXRa partner concentration 90 nM)
Outline: as §1

[3] = tested on: RARg homodimer (NR concentration 270 nM)
Outline: as §1

[4] = tested on: RXRa DBDmut IVT, anti-RXR (DBD mutation: RXRa K156A/R161A, NR concentration 90 nM)
Outline: as §1

[5] = tested on: RXRa homodimer (NR concentration 180 nM)
Outline: as §1

[6] = tested on: THRa:RXRa (NR concentration 90 nM, RXRa partner concentration 90 nM)
Outline: as §1

[7] = tested on: THRa homodimer (NR concentration 90 nM)
Outline: as §1

[8] = tested on: VDR homodimer (NR concentration 270 nM)
Outline: as §1

Sequence | PBM binding z-score [1] | PBM binding z-score [2] | PBM binding z-score [3] | PBM binding z-score [4] | PBM binding z-score [5] | PBM binding z-score [6] | PBM binding z-score [7] | PBM binding z-score [8]
CCTAGTTGGTCAGGAGCTCACACACCGGATATGA | 0.161 | 0.446 | 0.601 | -0.0483 | 0.0648 | -0.298 | -0.103 | 0.545
TCATATAGGTAAATCCTAGGTGAAAGTCCGATCT | 0.18 | 0.491 | 0.396 | 1.37 | 0.983 | 1.96 | 0.368 | -0.253
TAGCCTAGGTCATGCGGGCCAGAATAGTGTCGGC | 2.94 | 4.18 | 4.34 | 0.571 | 3.18 | 3.03 | 0.922 | 0.435
GCTATCAGTTGAAAGGGCAACCGAATGATTCTCG | 1.81 | 1.22 | 1.28 | 0.45 | 1.26 | 0.693 | -0.411 | -0.03
TCTATTAGTTGAAGCGCAACCGACGAGTCCGTTT | -0.298 | -0.0942 | -0.507 | 1.16 | 0.302 | -0.201 | -0.12 | 0.818
CCGAGCAGGTTATGGGGCATTCAGGCAACGGTGA | 1.03 | 0.387 | 0.573 | -0.126 | 0.679 | 0.573 | 0.0585 | -0.392
AGAACGAGGGCAATGAGTTTATAGCACGGGTGGC | 1.18 | 1.27 | 1.88 | 2.91 | 0.965 | 0.983 | -0.489 | 5.83
ATACCAAGGTGATCCTGAGGTCGTTGATACTAAC | 1.82 | 2.54 | 0.948 | 0.968 | 2.08 | 3.67 | 2.52 | 2.87
CCTACTGAGCCAAGGTCATTGATCAGTCAAAGCA | 3.43 | 3.7 | 3.17 | 2.2 | 3.23 | 3.52 | 2.49 | 3.65
CCTACTGGGGCAAAGGTTACCATACTCAGTACGA | 2.27 | 3.72 | 1.99 | 0.241 | 3.86 | 1.85 | -0.303 | 0.381
CCTACTGGGCCCCGAAAGGTCATTGATTCAGTGA | 4.21 | 4.35 | 3.23 | -0.457 | 4.99 | 3.04 | 1.03 | 1.81
ACTATTAGTTGAGACGAGGGCAAGCGATAGGTTG | 1.06 | 0.352 | 0.635 | 0.63 | 0.484 | 2.28 | 0.357 | 0.593
CCTCGGAGGACAACAGGAGGTCAGAGCTGCCAGA | 3.64 | 3.37 | 2.98 | 0.172 | 1.76 | 2.89 | 1.04 | 1.21
GGAACGAGAGCAAGTTGATAGCAGAGTTTGATGG | -0.683 | -0.186 | -0.0143 | 0.292 | 0.0687 | -0.547 | -1.15 | -0.0204
CTCGAAAGGTCGTACTCAGGTGAGTATACCAAAC | 2.52 | 4.96 | 3.87 | 2.42 | 4.91 | 3.89 | 0.987 | 1.47
TGAATGAGGTTATAAGATCAGGGGACGTTGCAAA | 0.854 | 1.51 | 0.975 | 1.3 | 2.02 | 2.1 | 0.619 | 1.21
CCTAGTTGGTCAGGAGGTCACACTCCGGATATGA | 4.21 | 4.74 | 4.43 | 1.03 | 5.04 | 3.4 | 2.46 | 2.5
ATGTGTAGGTTATCGGGTCATTCAGTTTGCGCAT | 3.35 | 3.59 | 2.67 | 1.75 | 3.57 | 3.57 | 3.71 | 3.91
GCTGCTAGGTCAACTCATGGTCAGCTAAAGCTCG | 3.69 | 5.16 | 5.42 | 1.45 | 2.86 | 3.17 | 1.15 | 0.269
GCTATTGGTTGAAAGGGCAACCGAATGATTCTCG | 1.94 | 1.33 | 1.27 | 0.0979 | 1.32 | 0.466 | -0.293 | 0.0908
TCATATAGGTAAACAGCTGAAAGTCCGTAAGTTA | 0.0749 | 0.25 | 0.0863 | 1.64 | 0.623 | 0.172 | -0.236 | 0.162
TCTGATAGGTCAACGATGGTCAGCTAATCTGCTA | 3.94 | 5.15 | 5.89 | 1.21 | 4.73 | 3.1 | -0.296 | -0.032
TCTAGTTGGTCACGGAGCTCACACACGACGGGTA | 0.591 | 1.04 | 1.24 | 0.372 | 0.925 | -0.123 | -0.466 | -0.521
ACTCTGAGGACAAAGGTCAGAGCTACGCCAGTGA | 4.42 | 6.21 | 5.31 | 2.07 | 5.18 | 4.44 | 2.66 | 1.19
TGAATGAGGTTAAAGATCAGAGAACGTGGCGTCG | 0.55 | 2.23 | 1.36 | 1.15 | 3.86 | 2.28 | 0.132 | 0.373
TCTTGTAGATCAGCAAGTTAAGAAAGCTGGCCAA | -0.5 | -0.41 | -0.827 | 0.54 | -0.136 | -0.47 | -1.04 | -0.456
TCTAGTTGGTCACGGAGATCACACACGACGGGTA | 1.07 | 1.07 | 1.4 | 0.762 | 1.19 | 0.155 | 0.328 | 0.211
CCTACTGGGCCAAAAAGGTCATGGATGCCGATAA | 1.31 | 5 | 4.57 | 0.231 | 5.58 | 3.41 | 1.05 | 1.81
